PubChem BioAssay (Tox21)
“And” between values parts separate entries of the source, which are not always exact repeats. Identical values can stand only once. The source made the active and inactive calls. Unless noted, the call rests on the fitted dose curve; in most records, active means well fitted curve in the direction sought with a large enough effect in the repeat runs; inconclusive means weak or mixed curves; inactive means no such curve, though single readings can be large; an effect the other way counts as inactive or inconclusive.

Assays:
[1] = qHTS assay to identify small molecule antagonists of the thyroid receptor (TR) signaling pathway - cell viability counter screen (AID 743064); further: nearly all actives have a fitted effect of over 50% in size; further: potency means the concentration at half of the fitted maximal effect
Method in brief: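 GH3.TRE-Luc rat pituitary cells dosed after 4 hr plating, co-stimulated with T3 at 1 nM final, incubated 23.5 h at 37 C. Viability measured in the same wells by CellTiter-Fluor fluorescence after 30 min further at 37 C.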

[2] = qHTS assay to identify small molecule antagonists of the thyroid receptor (TR) signaling pathway (AID 743065); further: potency means the concentration at half of the fitted maximal effect; nearly all actives have a fitted effect of over 55% in size
Method in brief: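 Antagonism measured as loss of luciferase signal in GH3 cells stably carrying a TRE-luciferase reporter, co-treated with compound and T3 (1 nM final) for 23.5 h at 37 C. Viability was read in the same well by CellTiter-Fluor.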

[3] = qHTS assay to identify small molecule antagonists of the estrogen receptor alpha (ER-alpha) signaling pathway - cell viability counter screen (AID 743074; calls by dose curve; further: nearly all actives have a fitted effect of over 45% in size; further: potency means the concentration at half of the fitted maximal effect)
[4] = molecular target: Estrogen receptor (Homo sapiens) (UniProt P03372); experiment: qHTS assay to identify small molecule agonists of the estrogen receptor alpha (ER-alpha) signaling pathway (AID 743075; calls by dose curve; further: potency means the concentration at half of the fitted maximal effect; on activation: on the % scale 0 is the no-effect control and ±100 the full control effect)
Chain of Estrogen receptor (Homo sapiens) (P03372 whole entry, looked up): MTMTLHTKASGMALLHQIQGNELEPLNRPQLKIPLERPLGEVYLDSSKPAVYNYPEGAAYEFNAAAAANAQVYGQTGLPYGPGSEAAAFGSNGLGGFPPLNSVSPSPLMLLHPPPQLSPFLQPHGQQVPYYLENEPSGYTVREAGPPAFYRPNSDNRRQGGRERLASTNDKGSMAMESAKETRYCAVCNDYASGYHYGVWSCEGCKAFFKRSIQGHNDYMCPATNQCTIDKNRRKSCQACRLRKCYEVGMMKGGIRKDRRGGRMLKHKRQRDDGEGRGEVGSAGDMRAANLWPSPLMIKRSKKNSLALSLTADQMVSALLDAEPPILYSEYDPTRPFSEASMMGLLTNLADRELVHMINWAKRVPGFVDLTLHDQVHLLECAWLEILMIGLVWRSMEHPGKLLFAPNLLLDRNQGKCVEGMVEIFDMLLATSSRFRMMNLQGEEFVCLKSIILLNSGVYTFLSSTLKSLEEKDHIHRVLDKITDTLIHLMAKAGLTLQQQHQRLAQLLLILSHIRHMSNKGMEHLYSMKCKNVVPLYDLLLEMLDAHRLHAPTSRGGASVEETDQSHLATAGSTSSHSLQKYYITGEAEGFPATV

[5] = qHTS assay to identify small molecule antagonists of the estrogen receptor alpha (ER-alpha) signaling pathway using the BG1 cell line - cell viability counter screen (AID 743081);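 further: compound given together with 17beta-estradiol as the ER stimulus; nearly all actives have a fitted effect of over 45% in size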; further: potency means the concentration at half of the fitted maximal effect
Aromatase (Homo sapiens) = Aromatase (Homo sapiens) (UniProt P11511); experiment: qHTS assay to identify aromatase inhibitors (AID 743083); further: nearly all actives have a fitted effect of over 55% in size; further: potency means the concentration at half of the fitted maximal effect
Chain of Aromatase (Homo sapiens) (P11511 whole entry, looked up): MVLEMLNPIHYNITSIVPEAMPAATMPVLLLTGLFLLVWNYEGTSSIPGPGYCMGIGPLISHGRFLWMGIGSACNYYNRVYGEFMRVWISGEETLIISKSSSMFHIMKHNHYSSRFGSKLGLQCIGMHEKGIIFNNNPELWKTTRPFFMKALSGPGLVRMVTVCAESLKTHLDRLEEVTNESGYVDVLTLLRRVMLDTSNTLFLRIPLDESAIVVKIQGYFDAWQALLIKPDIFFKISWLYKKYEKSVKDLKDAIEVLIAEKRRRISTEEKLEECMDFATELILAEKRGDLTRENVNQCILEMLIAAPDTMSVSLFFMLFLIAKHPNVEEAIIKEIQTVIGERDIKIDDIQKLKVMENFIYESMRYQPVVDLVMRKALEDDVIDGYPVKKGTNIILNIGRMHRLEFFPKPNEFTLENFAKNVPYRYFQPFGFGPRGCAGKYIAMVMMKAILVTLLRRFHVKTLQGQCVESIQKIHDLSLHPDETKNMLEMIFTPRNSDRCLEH

[6] = qHTS assay to identify aromatase inhibitors - cell viability counter screen (AID 743084);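 further: cells stimulated with testosterone during compound exposure; nearly all actives have a fitted effect of over 55% in size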; further: potency means the concentration at half of the fitted maximal effect
[7] = molecular target: Aryl hydrocarbon receptor (Homo sapiens) (UniProt P35869); experiment: qHTS assay to identify small molecule that activate the aryl hydrocarbon receptor (AhR) signaling pathway (AID 743085);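 further: HG2L7.5c1 human HepG2 liver cells with stably integrated DRE-driven firefly reporter; on the % scale 0 is the no-effect control and ±100 the full control effect; nearly all actives have a fitted effect of over 15% in size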
Chain of Aryl hydrocarbon receptor (Homo sapiens) (P35869 whole entry, looked up): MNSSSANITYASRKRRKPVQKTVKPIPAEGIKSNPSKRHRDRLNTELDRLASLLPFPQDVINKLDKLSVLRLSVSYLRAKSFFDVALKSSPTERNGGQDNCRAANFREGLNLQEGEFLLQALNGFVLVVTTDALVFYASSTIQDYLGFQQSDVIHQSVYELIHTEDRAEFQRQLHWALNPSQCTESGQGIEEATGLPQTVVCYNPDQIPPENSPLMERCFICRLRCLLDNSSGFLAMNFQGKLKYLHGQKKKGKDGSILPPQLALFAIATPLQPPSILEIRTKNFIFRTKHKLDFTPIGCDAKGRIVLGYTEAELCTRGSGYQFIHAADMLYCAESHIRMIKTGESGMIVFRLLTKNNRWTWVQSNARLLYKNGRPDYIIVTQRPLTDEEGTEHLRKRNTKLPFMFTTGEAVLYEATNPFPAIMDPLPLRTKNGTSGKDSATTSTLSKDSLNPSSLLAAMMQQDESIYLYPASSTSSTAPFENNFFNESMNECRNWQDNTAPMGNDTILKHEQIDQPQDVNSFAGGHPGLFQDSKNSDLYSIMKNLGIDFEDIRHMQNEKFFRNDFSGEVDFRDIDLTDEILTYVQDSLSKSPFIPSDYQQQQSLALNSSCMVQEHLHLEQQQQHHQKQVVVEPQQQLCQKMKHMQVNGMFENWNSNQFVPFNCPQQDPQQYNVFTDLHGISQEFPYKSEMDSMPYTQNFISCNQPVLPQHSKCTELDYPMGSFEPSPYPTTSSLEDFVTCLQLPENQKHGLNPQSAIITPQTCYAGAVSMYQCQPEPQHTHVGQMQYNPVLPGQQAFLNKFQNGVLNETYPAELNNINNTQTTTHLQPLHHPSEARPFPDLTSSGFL
Method in brief: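 HepG2 cells stably carrying a 20-DRE firefly luciferase reporter (HG2L7.5c1) treated with compound for 24 hr at 37C. Luciferase read by ONE-Glo luminescence, with CellTiter-Fluor viability read first.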

[8] = qHTS assay to identify small molecule antagonists of the peroxisome proliferator-activated receptor gamma (PPARg) signaling pathway - cell viability counter screen (AID 743194); conditions: Potency: co-treated with 50 nM rosiglitazone unless noted; further: nearly all actives have a fitted effect of over 55% in size; further: potency means the concentration at half of the fitted maximal effect
Method in brief: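 Viability was measured as CellTiter-Glo luminescence in GeneBLAzer PPARg UAS-bla HEK293H cells. These cells had been exposed 17 h at 37 C to compounds together with rosiglitazone at 50 nM final, with the beta-lactamase readout taken in the same wells.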

[9] = qHTS assay for small molecule agonists of the antioxidant response element (ARE) signaling pathway - cell viability counter screen (AID 743203; calls by dose curve; further: nearly all actives have a fitted effect of over 55% in size; further: potency means the concentration at half of the fitted maximal effect)
Method in brief: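 Parallel cytotoxicity read-out for the ARE-bla screen: HepG2 reporter cells, 16 hrs with compounds, then CellTiter-Glo luminescence.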

[10] = tested on: thyroid hormone receptor (rat, GH3 cells); experiment: qHTS assay to identify small molecule agonists of the thyroid receptor (TR) signaling pathway (AID 743066; calls by dose curve; further: on the % scale 0 is the no-effect control and ±100 the full control effect)
[11] = molecular target: Estrogen receptor (Homo sapiens) (UniProt P03372); experiment: qHTS assay to identify small molecule antagonists of the estrogen receptor alpha (ER-alpha) signaling pathway (AID 743069; active means well fitted curve in the direction sought with a large enough effect in the signal ratio in the repeat runs, not every such curve was filed as active; inconclusive means weak or mixed curves, or effect the other way; inactive means no such curve, though single readings can be large or run the other way; the % refers to the signal ratio; further: on the % scale 0 is the no-effect control and ±100 the full control effect)
Method in brief: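 Fluorescence intensity from a beta-lactamase FRET substrate served as the read-out. Cells: HEK293 with stably integrated ER-alpha-UAS-bla reporter. Agonist 17beta-estradiol was co-added with compounds; incubation 18 hr at 37C, substrate 2 hr at room temperature.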

[12] = molecular target: Estrogen receptor (Homo sapiens) (UniProt P03372); experiment: qHTS assay to identify small molecule agonists of the estrogen receptor alpha (ER-alpha) signaling pathway using the BG1 cell line (AID 743079); conditions: BG1Luc4E2 cells, ERE-luciferase agonist, 22 h; activation: at 70.3 µM (top of the series); further: on the % scale 0 is the no-effect control and ±100 the full control effect; nearly all actives have a fitted effect of over 20% in size
[13] = qHTS assay to identify small molecule antagonists of the estrogen receptor alpha (ER-alpha) signaling pathway using the BG1 cell line (AID 743080; calls by dose curve;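 further: BG1 cells stimulated with 17beta-estradiol alongside compound; nearly all actives have a fitted effect of over 25% in size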; further: potency means the concentration at half of the fitted maximal effect)
Method in brief: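 Luciferase inhibition measured with ONE-Glo after 30 min at RT in BG1Luc4E2 cells given test compounds and 17beta-estradiol for 21.5 h at 37 C; CellTiter-Fluor viability read in the same wells beforehand.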

[14] = qHTS assay to identify small molecule that activate the aryl hydrocarbon receptor (AhR) signaling pathway - cell viability counter screen (AID 743086);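 further: HepG2 liver cells carrying the AhR DRE luciferase reporter; on the % scale 0 is the no-effect control and ±100 the full control effect; nearly all actives have a fitted effect of over 45% in size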
Method in brief: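 Cytotoxicity counter screen: CellTiter-Fluor signal (30 min, 37 C) in 4000 HepG2 cells/well carrying the DRE-luciferase reporter, following 24 h compound exposure at 37 C.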

[15] = molecular target: Peroxisome proliferator-activated receptor gamma (Homo sapiens) (UniProt P37231); experiment: qHTS assay to identify small molecule agonists of the peroxisome proliferator-activated receptor gamma (PPARg) signaling pathway (AID 743094; active means well fitted activation curve with a large enough effect in the signal ratio in the repeat runs, not every such curve was filed as active; inconclusive means weak or mixed curves, or effect the other way; inactive means no such curve, though single readings can be large or run the other way; the % refers to the signal ratio; further: potency means the concentration at half of the fitted maximal effect)
Chain of Peroxisome proliferator-activated receptor gamma (Homo sapiens) (P37231 whole entry, looked up): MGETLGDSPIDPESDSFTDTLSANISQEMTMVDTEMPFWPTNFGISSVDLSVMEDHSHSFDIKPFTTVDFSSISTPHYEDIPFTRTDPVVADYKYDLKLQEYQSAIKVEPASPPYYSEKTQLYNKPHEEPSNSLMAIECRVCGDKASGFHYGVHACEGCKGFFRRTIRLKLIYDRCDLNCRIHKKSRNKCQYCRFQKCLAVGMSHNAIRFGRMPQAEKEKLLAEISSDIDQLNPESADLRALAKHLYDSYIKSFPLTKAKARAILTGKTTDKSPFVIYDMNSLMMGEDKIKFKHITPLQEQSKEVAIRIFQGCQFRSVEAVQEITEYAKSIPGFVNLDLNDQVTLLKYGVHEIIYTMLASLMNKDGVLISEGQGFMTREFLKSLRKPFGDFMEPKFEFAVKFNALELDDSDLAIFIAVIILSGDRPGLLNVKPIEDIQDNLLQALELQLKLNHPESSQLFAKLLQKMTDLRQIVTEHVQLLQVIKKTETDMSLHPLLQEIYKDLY
Method in brief: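 Fluorescence-based beta-lactamase readout in HEK293H PPARg UAS-bla cells after 17 h compound exposure (37C) and 1 h B/G FRET substrate incubation at room temperature.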

[16] = qHTS assay for small molecule activators of the heat shock response signaling pathway - cell viability counter screen (AID 743209); further: nearly all actives have a fitted effect of over 50% in size; further: potency means the concentration at half of the fitted maximal effect
Method in brief: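 To flag cytotoxic compounds, HSE-bla HeLa cells plated at 1500 cells/well were dosed for 5 h at 37 C, followed by the reporter FRET read and then CellTiter-Glo, with luminescence recorded 30 min after reagent addition.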

[17] = qHTS assay for small molecule activators of the heat shock response signaling pathway (AID 743210; active means well fitted activation curve with a large enough effect in the signal ratio in the repeat runs, with a control signal flat, not every such curve was filed as active; inconclusive means weak or mixed curves; the % refers to the signal ratio;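 further: HeLa cells with beta-lactamase reporter driven by heat shock elements; on the % scale 0 is the no-effect control and ±100 the full control effect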)
Method in brief: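 Fluorescence from a cleaved B/G FRET substrate (2.5 h, room temp) reports HSE-driven beta-lactamase in HeLa cells treated 5 h at 37 C with DMSO-dissolved compounds.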

[18] = molecular target: Peroxisome proliferator-activated receptor gamma (Homo sapiens) (UniProt P37231); experiment: qHTS assay to identify small molecule antagonists of the peroxisome proliferator-activated receptor gamma (PPARg) signaling pathway (AID 743191; calls by dose curve; further: on the % scale 0 is the no-effect control and ±100 the full control effect; nearly all actives have a fitted effect of over 30% in size)
Method in brief: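 Beta-lactamase reporter under UAS control in HEK293H PPARg-bla cells; compound treatment 17 h at 37C. Read-out: fluorescence intensity after 1 h room-temperature incubation with LiveBLAzer B/G FRET substrate.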

[19] = qHTS assay for small molecule agonists of the antioxidant response element (ARE) signaling pathway (AID 743202; active means well fitted activation curve with a large enough effect in the signal ratio in the repeat runs, not every such curve was filed as active; inconclusive means weak or mixed curves, or effect the other way; inactive means no such curve, though single readings can be large or run the other way; the % refers to the signal ratio; further: potency means the concentration at half of the fitted maximal effect)
Method in brief: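 Beta-lactamase reporter activity, read as fluorescence intensity, reflects ARE/Nrf2 pathway induction in HepG2 cells after 16 h compound exposure at 37 C; substrate loading was 2 h at room temperature.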

Fc1ccc(C(OCCN2CCN(CCCc3ccccc3)CC2)c2ccc(F)cc2)cc1
inactive: Potency [4] | Potency [7]
active: Potency [1] 9.44 µM | Potency [2] 7.5 µM | Potency [3] 15.1 µM | Potency [5] 21.1 µM | Potency (Aromatase (Homo sapiens)) 18.8 µM | Potency [6] 26.6 µM | Potency [8] 16.8 µM | Potency [9] 29.8 µM

CC(=O)C(Cl)C(=O)N(C)C (stereo unspecified)
inactive: Potency [1] | Potency [10] | Potency [11] | Potency [3] | Potency [4] | Potency [12] | Potency [13] | Potency [5] | Potency (Aromatase (Homo sapiens)) | Potency [6] | Potency [7] | Potency [14] | Potency [15] | Potency [9] | Potency [16] | Potency [17]

O=c1c2ccccc2c(=O)c2c1cc(Cl)c1[nH]c3c([nH]c12)c(Cl)cc1c(=O)c2ccccc2c(=O)c13
inactive: Potency [1] | Potency [10] | Potency [11] | Potency [3] | Potency [4] | Potency [12] | Potency [13] | Potency [5] | Potency (Aromatase (Homo sapiens)) | Potency [6] | Potency [14] | Potency [15] | Potency [18] | Potency [19] | Potency [9] | Potency [16] | Potency [17]

CC(=O)O.CC(=O)O.CC(=O)O.CC(=O)O.CC(=O)O.CC(=O)O.CC(=O)O.O.O.[Cr].[Cr].[Cr]
inactive: Potency [1] | Potency [10] | Potency [3] | Potency [5] | Potency (Aromatase (Homo sapiens)) | Potency [6] | Potency [7] | Potency [14] | Potency [8] | Potency [9] | Potency [16]

C[N+]1(C)[C@@H]2CC[C@H]1CC(OC(=O)C(CO)c1ccccc1)C2 (stereo partly specified)
inactive: Potency [1] | Potency [10] | Potency [3] | Potency [13] | Potency [5] | Potency (Aromatase (Homo sapiens)) | Potency [6] | Potency [7] | Potency [14] | Potency [8] | Potency [9] | Potency [16] | Potency [17]

CC(=O)[O-].CC(=O)[O-].O.O.[Zn+2]
inactive: Potency [1] | Potency [10] | Potency [5] | Potency (Aromatase (Homo sapiens)) | Potency [6] | Potency [7] | Potency [14] | Potency [8] | Potency [19] | Potency [9] | Potency [16]

CC(=O)[O-].CC(=O)[O-].CC(=O)[O-].[Sb+3]
inactive: activity change, negative = cytotoxic [1] 15.9% [at 8.44 µM] | activation [10] 0.26% [at 8.08 µM] | activity, negative = cytotoxicity [3] 16.3% [at 6.72 µM] | activity change, negative = cytotoxicity [5] 10.6% [at 8.47 µM] | activity, negative = inhibition (Aromatase (Homo sapiens)) 2.18% [at 8.47 µM] | activity change, negative = cytotoxicity [6] 6.01% [at 8.47 µM] | activation [7] 0.374% [at 8.47 µM] | activity change, negative = cytotoxicity [8] -5.68% [at 5.95 µM, co-treated with 50 nM rosiglitazone] | activation [19] -8.79% [at 8.36 µM] | viability change, negative = cytotoxic [9] -9.94% [at 8.36 µM] | activity change, negative = cytotoxicity [16] 4.7% [at 5.95 µM]

CCC[CH2][Sn]([CH2]CCC)([CH2]CCC)[CH2]CCC
inactive: Potency (Aromatase (Homo sapiens)) | Potency [7]
active: Potency [1] 30.6 µM | Potency [2] 19.3 µM | Potency [6] 43.3 µM | Potency [15] 54.9 µM | Potency [9] 15.4 µM

CN1CCc2cc(Cl)c(O)cc2[C@H]2c3ccccc3CC[C@@H]21
inactive: Potency [3] | Potency [4] | Potency [12] | Potency (Aromatase (Homo sapiens)) | Potency [6] | Potency [7] | Potency [15] | Potency [8] | Potency [19] | Potency [9] | Potency [16] | Potency [17]
active: Potency [1] 13.3 µM | Potency [2] 13.3 µM

Clc1ccc(C2(Cn3cncn3)OCCO2)c(Cl)c1
inactive: Potency [1] | Potency [11] | Potency [3] | Potency [4] | Potency [12] | Potency [13] | Potency [5] | Potency (Aromatase (Homo sapiens)) | Potency [6] | Potency [7] | Potency [8] | Potency [9] | Potency [16] | Potency [17]

CCN(CC)C(=S)S
active: Potency [1] 1.19 µM | Potency [6] 8.71 µM and 7.65 µM and 4.86 µM | Potency [16] 6.98 µM and 2.75 µM
inactive: Potency [10] | Potency [11] | Potency [3] | Potency [4] | Potency [12] | Potency [5] | Potency [7] | Potency [18] | Potency [8] | Potency [9]

[Cl][Hg][c]1ccccc1
active: Potency [1] 0.243 µM | Potency [2] 0.0863 µM | Potency [3] 12.3 µM | Potency [4] 4.36 µM [fluorescent] | Potency [5] 30.6 µM | Potency (Aromatase (Homo sapiens)) 1.37 µM | Potency [6] 1.93 µM | Potency [8] 0.776 µM | Potency [9] 1.72 µM | Potency [16] 3.09 µM
inactive: Potency [7]

CC(=O)[O-].CC(=O)[O-].O.O.O.[Pb+2]
inactive: Potency [1] | Potency [10] | Potency [3] | Potency [5] | Potency (Aromatase (Homo sapiens)) | Potency [6] | Potency [7] | Potency [14] | Potency [8] | Potency [9] | Potency [16]
active: Potency [19] 2.73 µM

CN
inactive: Potency [1] | Potency [10] | Potency [3] | Potency [5] | Potency (Aromatase (Homo sapiens)) | Potency [6] | Potency [7] | Potency [14] | Potency [8] | Potency [9] | Potency [16] | Potency [17]

[F][Sn]([c]1ccccc1)([c]1ccccc1)[c]1ccccc1
inactive: Potency [7]
active: Potency [1] 0.77 µM | Potency [2] 0.386 µM | Potency [3] 1.1 µM | Potency [4] 2.19 µM [inconclusive] | Potency [13] 1.93 µM | Potency [5] 7.7 µM | Potency [6] 3.06 µM | Potency [9] 0.344 µM
